# Source: the supplement of paper PMC10338343
# Test system: MILI (PIWIL2) piRISC loaded with L1MC piRNA (26 nt)
# Assay: pre-steady-state target cleavage rate (min^-1); guide: L1MC piRNA 5'p-UAACUAAAUACUAUGCAAGCUGUAGG; MIWI and MILI are mouse PIWI proteins and EfPiwi is from a freshwater sponge; tags in brackets are library labels; higher = faster piRNA-guided slicing of the target
# Conditions: auxiliary factor: none (no GTSF1)
# Method in brief: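 Three pooled Cleave-'n-Seq trials supplied the data, with k3 capped at 0.0001 min^-1. In each, […] transcribed, DNA-blocked target RNA library and 1 nM active affinity-purified piRISC with one synthetic guide reacted in HEPES–potassium acetate buffer at 33 °C for 0–8 or 0–960 min, with or without 500 nM GTSF1 partner protein. Uncleaved targets were sequenced and normalised to depth and to weakly complementary targets. A burst-and-steady-state fit provided the pre-steady-state cleavage rate.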
# 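Note: 1 nM active piRISC with 0.1 nM target library at 33 °C single turnover.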
row,Sequence,pre-steady-state target cleavage rate
1,UCCUGGAACAGCUUGCAAUCAUAAAUCAAA [g14:g23:cont:t1A],< 0.0001
2,UCCUGGAUGUCGAACGUUAGUAUUUGUUA,< 0.0001
3,UCCUGGAUGUCGAACCAUAAUAUUUAGUUA,< 0.0001
4,UCCUGGAUGUCGAAGCAUAGAAUUUAGUAA,< 0.0001
